± gives the standard deviation.
Assays:
Settings in all cases: modulator concentration 10 µM
[1] = tested on: RAW-Dual (murine macrophage reporter line); assay: NF-kB reporter (SEAP) activity fold change vs agonist alone; higher = enhanced NF-kB activity
Procedure, shortened: (§1)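 Overnight stimulation with a PRR agonist followed pre-incubation for 1 hour at 37 °C with compound at 10 μM final. This was done in RAW-Dual murine macrophage reporter cells seeded at 50 000 per well in 384-well plates. NF-κB (SEAP, QUANTI-Blue absorbance at 620 nm) and IRF (Lucia luciferase, QUANTI-Luc luminescence) were read from the supernatant. Each reporter's fold change relative to the mean agonist-only control on the same plate was averaged over replicate plates.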

[2] = tested on: RAW-Dual (murine macrophage reporter line); assay: IRF reporter (Lucia luciferase) activity fold change vs agonist alone; higher = enhanced IRF activity
Procedure, shortened: as §1

[3] = tested on: RAW-Dual (murine macrophage reporter line); assay: viability score (confluency relative to resting cells, overnight) (fraction); higher = more viable, active = viable (0.7 or more)
Procedure, shortened: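 RAW-Dual macrophages in 384-well plates were exposed overnight to compound at 10 μM final. Confluency was imaged with IncuCyte, and two confluency masks were generated with IncuCyte software over all imaged wells. The viability score is confluency expressed relative to resting cells. Compounds were called viable if both masks exceeded 70% of resting cells.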

[4] = agonist: CpG ODN 1826 0.5 ug/mL

SMILES	NF-kB reporter [1, 4]	NF-kB reporter ([1]; agonist: LPS 0.1 ug/mL)	NF-kB reporter ([1]; agonist: MPLA […])	IRF reporter ([2]; agonist: 3'3'-cGAMP 10 ug/mL)	IRF reporter ([2]; agonist: LPS 0.1 ug/mL)	IRF reporter ([2]; agonist: MPLA […])	viability score [3]
CC1=C(C(=O)Nc2ccc(C)cn2)C(c2ccccc2Cl)C2=C(CCCC2=O)N1 (stereo unspecified)	1.01 ± 0.12	0.983 ± 0.062	0.847 ± 0.053	1.02 ± 0.034	1.43 ± 0.12	1.1 ± 0.08	1.01 (active)
O=C(NCC1CCCN1c1nccs1)C1CC1 (stereo unspecified)	0.946 ± 0.045	1.02 ± 0.12	1.13 ± 0.084	0.973 ± 0.07	1.03 ± 0.23	1.18 ± 0.54	0.99 (active)
Cn1nc(CNS(=O)(=O)c2cccc(C(F)(F)F)c2)c2c1CCOC2	1.13 ± 0.34	1.08 ± 0.061	1.02 ± 0.065	0.955 ± 0.035	1.05 ± 0.13	1.12 ± 0.11	1 (active)
Nc1ncn([C@@H]2O[C@H](CO)[C@@H](O)[C@H]2O)c(=O)n1	1.55 ± 0.066	0.569 ± 0.045	1.99 ± 0.16	0.549 ± 0.035	0.433 ± 0.049	0.502 ± 0.1	0.745 (active)
COc1ccc(-c2oc3ccc(OC)cc3c2C(=O)Nc2ccccc2Cl)cc1	0.872 ± 0.051	1.05 ± 0.11	1.42 ± 0.041	0.756 ± 0.052	0.865 ± 0.062	1.84 ± 0.28	1 (active)
CCCCNC(=O)Cc1ccc(Br)cc1	0.947 ± 0.15	0.904 ± 0.11	0.913 ± 0.11	0.986 ± 0.052	1.29 ± 0.25	1.4 ± 0.33	0.989 (active)
Cl.O=C1c2cccc3c2C(CCC3)CN1C1CN2CCC1CC2 (stereo unspecified)	0.77 ± 0.21	0.704 ± 0.044	0.825 ± 0.058	0.557 ± 0.035	0.718 ± 0.086	0.924 ± 0.14	0.987 (active)
COc1cc(C2Oc3cc(C4Oc5cc(O)cc(O)c5C(=O)C4O)ccc3OC2CO)ccc1O (stereo unspecified)	1.11 ± 0.083	1.07 ± 0.057	1.13 ± 0.029	0.988 ± 0.082	0.93 ± 0.17	1 ± 0.17	0.981 (active)
COC(=O)C1=C(C)N(Cc2ccccc2)C(=O)C1=Cc1ccc(C)cc1	0.59 ± 0.048	0.655 ± 0.05	0.749 ± 0.069	0.4 ± 0.02	1.08 ± 0.068	0.948 ± 0.092	0.998 (active)
N#Cc1cc(OC2CCSC2)nc2ccccc12 (stereo unspecified)	1.04 ± 0.067	1.05 ± 0.095	1.18 ± 0.065	0.935 ± 0.071	0.959 ± 0.045	1.15 ± 0.16	1 (active)
CC#CC(=O)Nc1ccc(N2CCOCC2=O)c(C)c1	0.993 ± 0.062	1.01 ± 0.086	1.01 ± 0.092	0.961 ± 0.058	0.913 ± 0.084	0.865 ± 0.14	1.01 (active)
CCCCSc1nnc2c(n1)OC(c1cccc(O)c1)Nc1ccc(Br)cc1-2 (stereo unspecified)	0.765 ± 0.063	0.954 ± 0.073	0.996 ± 0.14	0.644 ± 0.031	0.931 ± 0.065	0.866 ± 0.075	1.02 (active)
CCOc1ccc(S(=O)(=O)N2C3CCC2CC(S(=O)(=O)c2ccccc2)C3)cc1 (stereo unspecified)	0.976 ± 0.06	1.05 ± 0.098	0.968 ± 0.053	0.977 ± 0.044	1.25 ± 0.2	1.25 ± 0.29	0.978 (active)

Reference: the supplement of paper PMC10646978
